Experimental data from PubChem BioAssay (NCI).
The panel holds about 83,000 compounds, 20% with a hit somewhere; the sample as a whole holds those more often.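 Note: values are percent growth. 100 is the growth of untreated cells, values between 100 and 0 indicate rising inhibition; between -100 and 0 indicates cell death.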 Unmarked numbers belong to inactive results. The source made the active and inactive calls.

Each compound was assayed on OVCAR-4 ovarian (assay: NCI-60 one-dose screen, 48 h (100 = growth as untreated, 0 = no growth, -100 = all killed)). Settings: 10 µM.
Method: Growth inhibition of the OVCAR-4 human tumor cell line is measured as a screen for anti-cancer activity. Cells are grown in 96 well plates and exposed to the test compound for 48 hours. Compounds are tested at a single concentration, which is 10^-5 M for most compounds. The reported endpoint is percent growth (GI% or GIPRCNT), where numbers from 0 - 100% represent growth inhibition, and numbers from -100% - 0 represent cell death. For example, a value of 40 represents 60% growth inhibition. A value of 0 means no net growth occurred over the course of the experiment. A value of -40 indicates 40% of cells at the beginning of the experiment died by the end of the experiment. A value of -100 means all cells are dead at the end of the experiment.
NCI-60 Human Tumor Cell Lines Screen was performed using the standard one-dose NCI protocol, which is described in more detail at https://dtp.cancer.gov/discovery_development/nci-60/default.htm.
Compounds with GIPRCNT values below 10 were considered active. Activity score was based on GIPRCNT using the following formula: […]
Score is 0 for GIPRCNT values of 100 or above, 50 for GIPRCNT values of 0, and 100 for GIPRCNT values of -100.

| SMILES | growth |
| --- | --- |
| Cc1ccc(C(=O)CSc2nnc(-c3c[nH]c4ccccc34)n2-c2ccccc2)cc1 | -15.6% (active) |
| CCC(C)S(=O)(=O)c1oc(-c2ccc(C)cc2)nc1S(=O)(=O)c1ccccc1 (stereo not given) | -83.7% (active) |
| COc1ccc(C(=O)/C=C/c2cc(C(F)(F)F)cc(C(F)(F)F)c2)cc1S(N)(=O)=O | -80% (active) |
| CCOc1ccc2ncc(C#Cc3cncc(C(=O)Nc4ccc(CN5CCN(C)CC5)c(C(F)(F)F)c4)c3)n2n1 | -60.6% (active) |
| CC(C)C(=O)Nc1ccc(C(=O)NC(=S)Nc2ccc(C(=O)O)cc2)cc1 | 111% |
| CC(=O)Nc1nc(-c2ccc(N3CCN(C)CC3)c(NS(=O)(=O)c3ccc(C(F)(F)F)cc3)c2)cs1 | 43.3% |
| O=c1nc(-c2ccccc2)cc(-c2cc3ccccc3nc2Cl)[nH]1 | 80.6% |
| CCCn1c(=O)c2[nH]c(-c3ccc(OCc4nc5ccccc5[nH]4)cc3)nc2n(CCC)c1=O | 3.46% (active) |
| O=C(Nc1ccc(I)cc1F)c1cc(-c2ccc(F)cc2F)ccc1O | 17.2% |
| CC(=O)NNc1ccc2nnc(-c3ccc(Br)cc3)n2n1 | 99.4% |
| O=C(CNc1nc(-c2ccccc2)cs1)Nc1ccc(Cl)cc1 | -33.8% (active) |
| CN1CCCN(Cc2ccc(C(=O)Nc3cccc(Nc4ccc5c(O)cccc5n4)c3)cc2C(F)(F)F)CC1 | -43.5% (active) |
| COc1cc2oc(-c3cccc(C(=O)Nc4ccc(Cl)cc4)c3)cc(=O)c2c(OCCNC(=O)CNC(=O)OC(C)(C)C)c1OC | 65.8% |
| COc1ccc2[nH]c(O)c(N=NC(=O)c3cc(-c4ccc(C)cc4)nc4ccccc34)c2c1 | 91.8% |
| COc1cc(/C=C/C(=O)c2ccc(C(F)(F)F)cc2)ccc1Oc1nc(Nc2ccc(F)cc2)nc(N(C)C)n1 | 69.8% |
| COc1ccc(C=CC(=O)c2ccc(-n3c(C)nc4c(cnn4-c4ccccc4)c3=O)cc2)cc1 | 65.7% |
| C[C@H]1[C@H](C)CC[C@]2(COC(=O)CCC(=O)NCC#CCN3CCNCC3)CC[C@]3(C)C(=CC[C@@H]4[C@@]5(C)CCCNC(C)(C)[C@@H]5CC[C@]43C)[C@H]12 | 66.1% |
| Cc1cc(C)nc(NS(=O)(=O)c2ccc(N/C(N)=N/c3nccc(-c4ccccc4)n3)cc2)n1 | 67.3% |
| N#Cc1ccc(-c2nn(-c3ccc(C(=O)O)cc3)cc2CNc2cc(Cl)cc(Cl)c2)cc1 | 65.4% |
| COc1ccc(NC(=O)Cn2c(/C=C/c3ccc(N(C)C)cc3)nc3ccccc3c2=O)cc1 | 58.7% |

| SMILES | growth |
| --- | --- |
| CCOP(=O)(OCC)O[C@H]1CCC(=O)[C@@H]2[C@H]1[C@H]1C[C@@H]3[C@@]4(C)CCCC(C)(C(=O)OC)[C@@H]4CC[C@@]23C=C1C(C)C (stereo not given in full) | 49.5% |
| CN1CCc2c(sc3ncnc(N/N=C/c4cn(-c5ccccc5)nc4-c4ccc(Br)cc4)c23)C1 | 51.4% |
| CCN1CCN(c2ccc(NC(=O)Nc3ccc(-c4cc(C(=O)NC(C)C)c5ncccc5n4)cc3)cc2C(F)(F)F)CC1 | -83.2% (active) |
| COc1ccc(-c2ccc(/C=N/NC(=O)c3[nH]c4ccc(Br)cc4c3-c3ccccc3)s2)cc1 | 79.6% |
| O=C(c1ccc(O)cc1)C1[C@H](c2ccc(Br)cc2)[C@@H](c2ccccc2)NC12C(=O)Nc1ccc(Br)cc12 (stereo not given in full) | 14.3% |
| C/C(=N\N=C\c1ccc(Cl)c([N+](=O)[O-])c1)c1ccc2c(c1)Nc1ccccc1S2 | 23.7% |
| CO[C@@H]1CSS[C@H]1Cn1nc(-c2ccc(Oc3ccccc3)cc2)c2c(N)ncnc21 | 67.3% |
| CN1CCN(c2ccc(Nc3nc(N4CCN(S(=O)(=O)c5ccc(F)cc5)CC4)c4sccc4n3)cc2)CC1 | -89.3% (active) |
| CC(=O)NCC1=C(C)C=C2C(=O)[C@](C)(O)C3(CC3)C(C)=C21 | -53% (active) |
| Cc1ccc(C(=O)NNC(=O)CSc2nc3ccccc3c(=O)[nH]2)cc1 | 104% |
| CC1(C)CC[C@]2(C(=O)N3CCOCC3)CC[C@]3(C)C(=CC[C@@H]4[C@@]5(C)CC[C@H](NCO)C(C)(C)[C@@H]5CC[C@]43C)[C@H]2C1 | -89.5% (active) |
| COc1cc(C2CC(c3ccccc3)=Nc3c(N)nc(N)nc3N2)ccc1Oc1nc(Nc2ccc(F)cc2)nc(N(C)C)n1 (stereo not given) | 35.5% |
| O=c1cc(-c2ccccc2)oc2cc(OCCCCNCc3ccccc3)cc(O)c12 | 34.7% |
| CC(C)C1=C[C@@]23CC[C@@H]4[C@](C)(CCC[C@]4(C)C(=O)NCc4ccccc4)[C@H]2C[C@@H]1[C@H]1C(=O)OC(=O)[C@H]13 | 49.8% |
| COc1ccc2[nH]c(O)c(N=NC(=O)COc3ccc(NC(=O)Nc4ccc(Cl)cc4)cc3)c2c1 | -21.6% (active) |
| CN1C(=O)/C(=C/c2nccs2)SC1=S | 84.1% |
| CCOC(=O)C1NN(c2ccc(S(N)(=O)=O)cc2)c2nc3nc(-c4cccs4)cc(-c4cccs4)c3c(=O)n21 (stereo not given) | 70.2% |
| O=C(c1ccc(O)cc1)C1[C@H](c2ccc(Br)cc2)[C@@H](c2ccccc2)NC12C(=O)Nc1ccccc12 (stereo not given in full) | 34.1% |
| CCN1CCN(Cc2ccc(C(=O)Nc3cccc(-c4cn(-c5ccc6oc(=O)ccc6c5)nn4)c3)cc2C(F)(F)F)CC1 | -100% (active) |
| O=C(CS(=O)(=O)c1oc(-c2ccc(Cl)cc2)nc1S(=O)(=O)c1ccc(Cl)cc1)N1CCOCC1 | -8.45% (active) |
